± gives the standard deviation of the averaged measurements.

The test system of the experiment is firefly luciferase (FLuc). The experiment is described as follows: residual bioluminescent signal relative to negative (DMSO) control; higher = less interference (more residual luciferase signal). As for the experimental part: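 Purified luciferase (FLuc 10 nM + 10 uM D-luciferin; NLuc 10 pM + 10 uM furimazine; RLuc 50 pM + 2 uM coelenterazine) in 384-well plates; metal salt pre-incubated with enzyme 10 min at RT, substrate added and luminescence read after 10 min. Signal normalised to plate DMSO negative control (% N_VALUE = x/mean neg *100); triplicate wells at 0.01, 1 and 5 mM salt.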

[1] abbreviates: metal salt concentration 0.01 mM, HEPES conditions (100 mM HEPES, 5 mM MgSO4, 10 uM ATP, pH 7.5).
The mark [2] stands for this setting: metal salt concentration 0.01 mM, screening conditions (0.5 mM Tris, 50 mM glycine, 0.5 mM EDTA, 5 mM MgSO4, 10 uM ATP, pH 7.6).
[3] abbreviates: metal salt concentration 1 mM, HEPES conditions (100 mM HEPES, 5 mM MgSO4, 10 uM ATP, pH 7.5).
Setting [4] is: metal salt concentration 1 mM, screening conditions (0.5 mM Tris, 50 mM glycine, 0.5 mM EDTA, 5 mM MgSO4, 10 uM ATP, pH 7.6).
Setting [5] is: metal salt concentration 5 mM, HEPES conditions (100 mM HEPES, 5 mM MgSO4, 10 uM ATP, pH 7.5).
The mark [6] stands for this setting: metal salt concentration 5 mM, screening conditions (0.5 mM Tris, 50 mM glycine, 0.5 mM EDTA, 5 mM MgSO4, 10 uM ATP, pH 7.6).

Consider `O=[N+]([O-])[O-].[K+]` [potassium nitrate], for which the residual bioluminescent signal stood at 111 ± 4.3% under setting [1]; 100.2 ± 0.6% under setting [2]; 116 ± 12% under setting [3]; 98.6 ± 7% under setting [4]; 86.1 ± 12% under setting [5]; 65.5 ± 7.8% under setting [6].

Regarding `O=[N+]([O-])[O-].O=[N+]([O-])[O-].[Pb+2]` [lead(II) nitrate], the residual bioluminescent signal under setting [1] was 3.12 ± 1.6%; the residual bioluminescent signal under setting [2] is 93.3 ± 4.7%; the residual bioluminescent signal under setting [3] was determined as 0.814 ± 0.41%; the residual bioluminescent signal under setting [4] worked out at 0.685 ± 0.48%; the residual bioluminescent signal under setting [5] stood at 0.95 ± 0.23%; the residual bioluminescent signal under setting [6] came out at 0.343 ± 0.17%.

For the molecule `O=[N+]([O-])[O-].[Na+]` [sodium nitrate], the residual bioluminescent signal is 90 ± 7.6% under setting [1]; 79.1 ± 6.3% under setting [2]; 72.4 ± 18% under setting [3]; 71.7 ± 2.9% under setting [4]; 60 ± 13% under setting [5]; 50 ± 4.3% under setting [6].

In the case of `O=[N+]([O-])[O-].O=[N+]([O-])[O-].O=[N+]([O-])[O-].[Al+3]` [aluminium nitrate], the residual bioluminescent signal worked out at 78.9 ± 7.9% under setting [1]; 75.8 ± 6% under setting [2]; 0.679 ± 0.47% under setting [3]; 0.343 ± 0.17% under setting [4]; 0.543 ± 0.23% under setting [5]; 90.5 ± 5.5% under setting [6].

Turning to `O=[N+]([O-])[O-].O=[N+]([O-])[O-].[Ca+2]` [calcium nitrate], the residual bioluminescent signal came to 70 ± 9.6% under setting [1]; 75.6 ± 6.7% under setting [2]; 67.2 ± 14% under setting [3]; 60.2 ± 8.9% under setting [4]; 29.2 ± 2.8% under setting [5]; 24.5 ± 3.4% under setting [6].

Regarding `O=[N+]([O-])[O-].[Ag+]` [silver nitrate], the residual bioluminescent signal is, setting by setting: under setting [1], 1.36 ± 0.62%; under setting [2], 1.13 ± 0.6%; under setting [3], 1.36 ± 1.6%; under setting [4], 0.316 ± 0.079%; under setting [5], 1.49 ± 0.62%; under setting [6], 0.369 ± 0.17%.

For the origin of these results see the supplement of paper PMC11628255, “Interference of metal ions on the bioluminescent signal of firefly, Renilla, and NanoLuc luciferases in high-throughput screening assays” (Frontiers in Chemistry, 2024).
